# Hits are enriched below; roughly 1.4% of the tested compounds scored in any of these assays.
# Mtb MbtI inh – MbtI salicylate synthase inhibition; P9WFX0; purified MbtI enzyme, fluorescence intensity read-out; inhibition, % (concentration not given with the values); hit rate 0.89% among 100,000; AID 493033; in the data active means inhibition mostly above about 56%, no sharp cut-off; inactive means mostly below about 77%
# Target sequence (P9WFX0 whole entry, looked up): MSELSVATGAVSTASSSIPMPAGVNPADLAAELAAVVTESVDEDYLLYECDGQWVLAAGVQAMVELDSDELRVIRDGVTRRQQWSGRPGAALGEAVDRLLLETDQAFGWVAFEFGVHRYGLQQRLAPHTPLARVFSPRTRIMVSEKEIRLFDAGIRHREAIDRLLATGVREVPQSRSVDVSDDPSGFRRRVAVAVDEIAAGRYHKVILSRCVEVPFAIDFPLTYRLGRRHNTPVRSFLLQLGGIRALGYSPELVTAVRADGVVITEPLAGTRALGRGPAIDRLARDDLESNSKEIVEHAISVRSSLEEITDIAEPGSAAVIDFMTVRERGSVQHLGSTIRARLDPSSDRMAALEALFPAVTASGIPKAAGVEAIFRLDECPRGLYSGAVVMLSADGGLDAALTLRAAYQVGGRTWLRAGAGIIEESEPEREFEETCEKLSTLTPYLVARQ
# AID504770 – E. coli YBA685 growth inhibition, screen for V. cholerae RctB inhibitors; E. coli YBA685 rctB-dependent plasmid, OD600 growth, 3 h; active compounds read low; z-score (no concentration beside the values); hit rate 0.27% among 130,000; AID 504770; in the data active means z-score below about -2, passing the limit was not always enough
# MenB inh – Mtb MenB enzyme inhibition. P9WNP5. MenB enzyme assay, absorbance read-out. inhibition, % (test concentration not listed). hit rate 0.43% among 100,000. AID 540299; in the data active means inhibition above about 21%, passing the limit was not always enough
# PV pol inh – poliovirus RNA polymerase inhibition; P03300; hit rate 0.66% among 150,000; poliovirus polymerase elongation, fluorescence polarization; active compounds read low; % elongation, % (compound at 16.7 µg/mL); in the data active means % elongation below about 90%
# Numbers stand for hits; - = inactive; . = not tested or not shown.
SMILES,Mtb MbtI inh,AID504770,MenB inh,PV pol inh
CC(NC(=O)Cc1c[nH]c2ccccc12)C(=O)O (stereo not drawn),.,-,-,-
CC(C)N=C(N)/N=C(\N)Nc1ccc(Cl)cc1,-,.,-,-
COCCNC(=O)Cc1csc2nc(-c3ccc(Cl)cc3)cn12,-,-,-,-
Cc1cc(C(=O)COC(=O)c2ccc3c(c2)NC(=O)CS3)c(C)n1Cc1cccs1,-,-,-,-
CCNC(=S)Nc1ccccc1,-,-,-,-
COc1ccc(OC)c(CNC(=O)CSc2c3c(nc4cc(Cl)ccc24)CCCC3)c1,.,.,.,74
Cc1ccc(O)c(C(=O)c2cnn(C(=O)Cc3csc(C)n3)c2)c1,-,-,-,86
COc1cccc(C2=NN(C(=O)c3ccccc3Cl)C(c3ccco3)C2)c1 (stereo not drawn),-,-,-,-
O=C(Cc1nc2ccccc2[nH]1)c1cccs1,-,-,.,22
OCc1nc2ccccc2n1Cc1ccccc1Cl,-,-,-,-
CCOC1(O)C(=O)c2ccccc2C(=O)C1(O)OCC (stereo not drawn),-,-,.,.
NC1=NC(=O)C(C(=O)NC2(C(F)(F)F)Oc3cc(Cl)c(Cl)cc3O2)S1 (stereo not drawn),92.2,-,-,-
CC1COc2c(N3CCN(C)CC3)c(F)cc3c(=O)c(C(=O)O)cn1c23 (stereo not drawn),-,-5.2,-,-
S=C(NCc1ccco1)Nc1ccccc1,-,-,37,-
O=C(Oc1cccc2cccnc12)c1cc(C(F)(F)F)cc(C(F)(F)F)c1,-,-3.25,-,-
CC(=O)Nc1scc(C)c1-c1nc2ccccc2s1,.,-,.,.
Cn1c(CNC2CCCCC2)nc2ccccc21,.,-,.,.
O=C(c1cnoc1)c1cc(Cl)cc(Cl)c1O,-,-,.,-
Cc1nc(-c2c(C)[nH]c3ccccc23)cs1,87,-,-,89
Cc1ccc(C(=O)NCC2COc3ccccc3O2)o1 (stereo not drawn),-,-,-,-
N#Cc1c(-c2ccccc2)cc(-c2ccccc2)nc1SCC(O)CS(=O)(=O)Cc1ccc(Cl)cc1 (stereo not drawn),.,.,.,89
COC(=O)N/N=C1/C(=O)c2cccc3cccc1c23,-,-,-,-
O=C1CN=C(Nc2ccccc2Cl)N1Cc1ccccc1,-,-,-,-
O=C(CCC1CCCCC1)Nc1c[nH]c(=O)[nH]c1=O,-,-2.2,-,-
CCOC(=O)c1cccc(NC(=O)Cc2ccc(NC(=O)N3CCCCc4ccccc43)cc2)c1,.,.,.,21
SMILES,Mtb MbtI inh,AID504770,MenB inh,PV pol inh
C=CCn1c(=O)[nH]c2nc3cc(N=CN(C)C)ccc3nc2c1=O,-,-,-,-6.0
CC12C=CC(CO)(O1)C1C(=O)N(c3ccc(Br)cc3)C(=O)C12 (stereo not drawn),101,-,-,-
O=C1CC(n2nnnc2-c2ccccc2)C2COC1O2 (stereo not drawn),.,-,-,-
CC(=O)Nc1cccc(N2C(=O)C=CC2=O)c1,95.5,-,-,-
O=C(COC(=O)c1cnc(Cl)c(Cl)c1)c1ccccc1,-,-,-,-
COc1cccc(N2CCN(C(=O)CCCn3sc4ccccc4c3=O)CC2)c1,97,-,-,-
Cc1ccccc1NC(=O)CCCn1c(=O)c2cccn2c2ccccc21,-,-,-,-
O=C1CN(/N=C/c2ccc(-c3ccc([N+](=O)[O-])cc3)o2)C(=O)N1,-,.,-,-
Cc1c(C)c2c(=O)n(-c3ccccc3)[nH]c2[nH]c1=O,65.8,-,.,.
CCn1c(COc2cccc(C)c2)nnc1SCC(=O)N1C(C)CCCC1C (stereo not drawn),-,-,38.5,-
CCCC(=O)c1ccc2[s+]c3ccccc3[n+](CCCN(C)C)c2c1,.,-,-,89
COc1ccccc1NC(=O)CSCC(N)=O,95.4,-,-,-
Cc1ccccc1NC(=O)C1C(c2cccs2)C(C#N)=C(SCC(N)=O)NC1(C)O (stereo not drawn),-,-,-,-
Cc1ccc(N2C(=O)C=CC2=O)cc1,99.8,-,-,-
O=C(CO/N=C/c1ccccc1OC(F)F)N1CCN(S(=O)(=O)c2ccccc2)CC1,-,-,-,-
O=C(CN1C(=O)c2cccc3cccc1c23)NC1CCCCCC1,.,-,.,.
C=CCN1C(=O)/C(=C\c2ccc(OC)cc2)C(=O)NC1=S,95,-,-,-
COc1ccc(C=C2C(=O)NC(=O)NC2=O)cc1,-,-,-,-
COc1ccc(Cl)cc1-n1nnc(-c2nc(-c3ccccc3)no2)c1C,.,.,.,-
O=C(CCC(=O)c1ccc(F)cc1)c1ccc(F)cc1,-,-,-,-
CCCSc1nc2cc(C)c(C)cc2[nH]1,-,-,.,-
Cc1cc(F)c(F)c(C(=O)N2CCCCCC2)c1Cl,-,-,34.4,-
Cc1ccc(N2C(=O)CC(NCc3ccc(S(N)(=O)=O)cc3)C2=O)cc1Cl (stereo not drawn),-,-,-,-

# Screens from PubChem.
